Reference: PubChem BioAssay AID2185 (Vanderbilt High Throughput Screening Facility, 2009)
Results with a measured potency or affinity are listed apart.

Target: Metabotropic glutamate receptor 4 (Rattus norvegicus) (UniProt P31423)
Test: PubChem AID 2185
Settings: HEK/GIRK cells expressing rat mGluR4, thallium flux PAM; hits give high values; call rule not given here

Metabotropic glutamate receptor 4 (Rattus norvegicus), sequence (P31423 whole entry, looked up): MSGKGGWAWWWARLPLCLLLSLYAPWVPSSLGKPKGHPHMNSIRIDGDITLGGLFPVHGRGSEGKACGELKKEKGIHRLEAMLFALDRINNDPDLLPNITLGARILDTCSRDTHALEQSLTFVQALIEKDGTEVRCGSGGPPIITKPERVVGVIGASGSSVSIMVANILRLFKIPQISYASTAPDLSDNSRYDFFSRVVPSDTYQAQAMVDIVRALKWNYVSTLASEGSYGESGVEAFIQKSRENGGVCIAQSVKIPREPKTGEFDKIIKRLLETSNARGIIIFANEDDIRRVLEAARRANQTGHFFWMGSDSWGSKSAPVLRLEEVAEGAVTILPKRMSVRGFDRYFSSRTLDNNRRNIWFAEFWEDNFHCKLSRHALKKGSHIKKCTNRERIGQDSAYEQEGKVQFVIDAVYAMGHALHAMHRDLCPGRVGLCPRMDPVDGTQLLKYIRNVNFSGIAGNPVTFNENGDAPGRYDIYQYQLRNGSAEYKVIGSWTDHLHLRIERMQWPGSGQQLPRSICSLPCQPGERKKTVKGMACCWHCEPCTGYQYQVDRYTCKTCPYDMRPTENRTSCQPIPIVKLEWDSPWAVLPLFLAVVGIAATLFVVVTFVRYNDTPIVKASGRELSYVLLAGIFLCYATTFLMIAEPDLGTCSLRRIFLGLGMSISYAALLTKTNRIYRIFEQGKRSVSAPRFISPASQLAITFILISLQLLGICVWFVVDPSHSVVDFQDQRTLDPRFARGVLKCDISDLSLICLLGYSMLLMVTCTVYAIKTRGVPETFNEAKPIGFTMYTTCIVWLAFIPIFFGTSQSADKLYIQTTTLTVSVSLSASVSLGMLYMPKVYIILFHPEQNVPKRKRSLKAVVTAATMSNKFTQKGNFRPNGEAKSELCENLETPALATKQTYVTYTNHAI

% glutamate max, inactive:
O=C(Nc1cccc(C(F)(F)F)n1)c1ccccn1 25.1%
COc1cc(NC(=O)c2ccccn2)ncn1 25.5%
O=C(Nc1ccc(N2CCCS2(=O)=O)cc1)c1ccccn1 30.1%
